Measured values reported in PubChem BioAssay (Tox21).
Results filed as inconclusive are left out. Active and inactive are the calls of the source. Unless noted, calls come from the whole dose curve; as a rule, active = well fitted curve in the direction sought with a large enough effect in the repeat runs; inconclusive = weak or mixed curves; inactive = no such curve, though single readings can be large; an effect the other way counts as inactive or inconclusive.

How the values were obtained:
[1] = qHTS assay for small molecule agonists of the p53 signaling pathway (AID 651631; calls by dose curve; note: nearly all actives have a fitted effect of over 15% in size)
Method in brief: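 HCT-116 cells carrying a beta-lactamase reporter under p53 response elements were dosed with compound for 16 h at 37 °C. LiveBLAzer B/G FRET substrate was then added for 2 h at room temperature, and fluorescence intensity was read to detect pathway agonism.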

[2] = qHTS assay for small molecules that induce genotoxicity in human embryonic kidney cells expressing luciferase-tagged ATAD5 (AID 651632); note: nearly all actives have a fitted effect of over 15% in size
Method in brief: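 Reporter cells (HEK293T) express luciferase-tagged ATAD5, a protein that accumulates after DNA damage. Treat 16 hr at 37C/5% CO2, add Amplite, wait 30 min at RT, and read luminescence.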

[3] = qHTS assay for small molecule agonists of the p53 signaling pathway - cell viability (AID 651633; calls by dose curve;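 note: p53RE-bla HCT reporter cells with a stable beta-lactamase p53 reporter; series mostly up to about 83 µM; nearly all actives have a fitted effect of over 30% in size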)
Method in brief: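 p53RE-bla cells were treated with compound for 16 hours at 37 C. Cytotoxicity was then measured as CellTiter-Glo luminescence after 30 min at room temperature.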

[4] = qHTS assay for small molecule disruptors of the mitochondrial membrane potential - cell viability (AID 720634; calls by dose curve;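 note: human HepG2 liver cancer cells; series mostly up to about 83 µM; nearly all actives have a fitted effect of over 20% in size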)
Method in brief: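 Measuring cytotoxicity alongside mitochondrial potential, the screen quantified ATP by luminescence in HepG2 cells after 1 hr compound incubation and a 30 min room-temperature CellTiter-Glo step.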

[5] = qHTS assay for small molecule disruptors of the mitochondrial membrane potential (AID 720635)
Method in brief: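 HepG2 cells exposed to compound 1 hr at 37C, then Mito-MPS dye 30 min. Ratio read of aggregate (540/590 nm) versus monomer (490/535 nm) fluorescence.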

[6] = qHTS assay to test for compound auto fluorescence at 590 nm (red) in HepG2 cells (AID 720674)
Method in brief: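 Fluorescence at 590 nm emission following 540 nm excitation was recorded from HepG2 wells one hour after compound transfer, with DMSO-only wells as vehicle and Rose Bengal sodium equivalency as the scale.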

[7] = qHTS assay to test for compound auto fluorescence at 535 nm (green) in HepG2 cells (AID 720675)
[8] = qHTS assay to test for compound auto fluorescence at 460 nm (blue) in HEK293 cells (AID 720678)
Method in brief: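 HEK293, 2,000 cells/well, 10% dialyzed FBS; attach 4-5 hr 37C; pin compound or DMSO; o/n 37C/5% CO2; fluorescence 405/460 nm; triamterene-equivalent units.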

[9] = qHTS assay to test for compound auto fluorescence at 590 nm (red) in HEK293 cells (AID 720679)
Method in brief: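 Intensity at 540nm excitation and 590nm emission is reported as Rose Bengal sodium-equivalent autofluorescence. Measurements followed overnight exposure (37C, 5% CO2) of HEK293 cells, 2,000 per well, to 23 nL compound.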

[10] = qHTS assay to test for compound auto fluorescence at 535 nm (green) in HEK293 cells (AID 720680)
[11] = qHTS assay to test for compound auto fluorescence at 460 nm (blue) in HEK293 cell free culture (AID 720681)
Method in brief: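 Compounds were added to cell-free DMEM with 10% FBS and fluorescence read directly. The blue channel used 405 nm excitation and 460 nm emission, with triamterene as the reference fluorophore.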

[12] = qHTS assay to test for compound auto fluorescence at 535 nm (green) in HEK293 cell free culture (AID 720682)
Method in brief: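 Green-label autofluorescence (485 nm excitation, 535 nm emission) measured on compound added to cell-free culture medium (DMEM, 10% FBS). Output is expressed relative to fluorescein.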

[13] = qHTS assay to test for compound auto fluorescence at 590 nm (red) in HEK293 cell free culture (AID 720683)
Method in brief: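 Cell-free wells of DMEM with 10% FBS received compound, and intrinsic fluorescence was read at excitation/emission 540/590 nm. Values expressed as equivalence to Rose Bengal sodium.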

[14] = qHTS assay to test for compound auto fluorescence at 590 nm (red) in HepG2 cell free culture (AID 720684)
Method in brief: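 Compound was pinned into wells holding MEM with 10% FBS and no cells, and red fluorescence was read at Ex/Em 540/590 nm. Signal is expressed as auto fluorescence equivalency relative to Rose Bengal sodium.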

[15] = qHTS assay to test for compound auto fluorescence at 460 nm (blue) in HepG2 cell free culture (AID 720685)
Method in brief: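 Compound (23 nL) or DMSO pinned into cell-free MEM with 10% FBS; blue fluorescence read at 405/460 nm excitation/emission, expressed as auto-fluorescence equivalency to triamterene.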

[16] = qHTS assay to test for compound auto fluorescence at 535 nm (green) in HepG2 cell free culture (AID 720686)
[17] = qHTS assay to test for compound auto fluorescence at 460 nm (blue) in HepG2 cells (AID 720687)
Method in brief: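 HepG2 cells in MEM with 10% FBS, attached overnight at 37 C, were exposed to compound or DMSO for 1 hr at 37 C, 5% CO2. Blue fluorescence was read at 405/460 nm, with triamterene as reference fluorophore.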

[18] = biological target: Glucocorticoid receptor (Homo sapiens) (UniProt P04150); experiment: qHTS assay to identify small molecule agonists of the glucocorticoid receptor (GR) signaling pathway (AID 720691; active = well fitted activation curve with a large enough effect in the signal ratio in the repeat runs, not every such curve was filed as active; the % refers to the signal ratio)
Sequence of Glucocorticoid receptor (Homo sapiens) (P04150 whole entry, looked up): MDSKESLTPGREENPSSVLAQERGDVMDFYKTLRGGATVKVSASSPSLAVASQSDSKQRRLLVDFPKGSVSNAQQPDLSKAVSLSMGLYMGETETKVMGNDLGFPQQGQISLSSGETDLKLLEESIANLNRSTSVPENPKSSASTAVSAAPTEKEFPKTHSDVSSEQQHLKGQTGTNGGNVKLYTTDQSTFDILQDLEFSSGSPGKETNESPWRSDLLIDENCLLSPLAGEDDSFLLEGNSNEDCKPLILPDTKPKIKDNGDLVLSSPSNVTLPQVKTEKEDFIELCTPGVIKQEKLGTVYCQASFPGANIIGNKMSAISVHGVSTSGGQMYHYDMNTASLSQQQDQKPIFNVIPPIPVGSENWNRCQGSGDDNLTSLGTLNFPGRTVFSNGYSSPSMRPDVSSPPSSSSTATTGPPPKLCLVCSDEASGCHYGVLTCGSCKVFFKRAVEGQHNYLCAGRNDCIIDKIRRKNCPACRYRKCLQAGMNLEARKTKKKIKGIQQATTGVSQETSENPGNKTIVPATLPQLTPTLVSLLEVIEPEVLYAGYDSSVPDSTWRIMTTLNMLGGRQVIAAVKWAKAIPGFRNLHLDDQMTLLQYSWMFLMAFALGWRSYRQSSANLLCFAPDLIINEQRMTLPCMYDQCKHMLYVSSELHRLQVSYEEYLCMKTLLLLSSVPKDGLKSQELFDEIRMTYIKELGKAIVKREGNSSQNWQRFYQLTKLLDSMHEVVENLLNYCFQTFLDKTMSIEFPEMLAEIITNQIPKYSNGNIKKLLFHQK
Method in brief: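 Reporter read-out: fluorescence intensity following 2 h room-temperature LiveBLAzer B/G FRET substrate loading. Prior step: GR-bla HeLa cells held 4 h, then treated 18 h at 37 C.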

[19] = biological target: Glucocorticoid receptor (Homo sapiens) (UniProt P04150); experiment: qHTS assay to identify small molecule antagonists of the glucocorticoid receptor (GR) signaling pathway (AID 720692; active = well fitted inhibition curve with a large enough effect in the signal ratio in the repeat runs, not every such curve was filed as active; the % refers to the signal ratio)
Method in brief: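 Dexamethasone (5 nM final) stimulated a stably integrated GRE-beta-lactamase reporter in HeLa cells during 18 h co-incubation with compounds; signal was quantified as fluorescence intensity of B/G FRET substrate after 2 h.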

[20] = qHTS assay for small molecules that induce genotoxicity in human embryonic kidney cells expressing luciferase-tagged ATAD5 - cell viability (AID 651634; calls by dose curve; note: nearly all actives have a fitted effect of over 25% in size)
Method in brief: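 Seeding of 2,000 HEK293T ATAD5-luciferase cells per well preceded pin-tool compound transfer. Plates sat 15.5 hr at 37C under 5% CO2, then fluorescence was read after 30 min with CellTiter-Fluor.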

Measured: Potency

CC(C)OC(=O)Cc1ccccc1
inactive: [1] | [2] | [3] | [4] | [5] | [6] | [7] | [8] | [9] | [10] | [11] | [12] | [13] | [14] | [15] | [16] | [17] | [18] | [19]

CCC[N+](CCC)(CCC)CCC
inactive: [1] | [2] | [3] | [20] | [5] | [6] | [7] | [8] | [9] | [10] | [11] | [12] | [14] | [15] | [16] | [17]

C[N+](C)(C)CC1CO1 (stereo not given)
inactive: [1] | [2] | [3] | [20] | [5] | [6] | [7] | [8] | [9] | [10] | [11] | [12] | [13] | [14] | [15] | [16] | [17]

CN[C@@H](C)[C@H](O)c1ccccc1
inactive: [1] | [2] | [3] | [20] | [5] | [6] | [7] | [8] | [9] | [10] | [11] | [12] | [13] | [14] | [15] | [16] | [17] | [18] | [19]

Nc1cc(Cl)cc(C(=O)O)c1Cl
inactive: [1] | [2] | [3] | [20] | [5] | [6] | [7] | [8] | [9] | [10] | [11] | [12] | [13] | [14] | [15] | [16] | [17]

COC1CC(=C(c2cccs2)c2cccs2)C[N+](C)(C)C1 (stereo not given)
inactive: [1] | [2] | [3] | [4] | [5] | [6] | [7] | [8] | [9] | [10] | [11] | [12] | [13] | [14] | [15] | [16] | [17] | [18] | [19]

C=C(Cl)Cl
inactive: [1] | [2] | [3] | [5] | [6] | [7] | [8] | [9] | [10] | [11] | [12] | [14] | [15] | [16] | [17] | [19]

COc1ccc2c(c1OC)C(=O)O[C@H]2[C@@H]1c2cc3c(cc2CCN1C)OCO3
inactive: [1] | [2] | [3] | [20] | [5] | [6] | [7] | [8] | [9] | [10] | [11] | [12] | [13] | [14] | [15] | [16] | [17]
